Compound activity: PubChem, National Center for Advancing Translational Sciences (NCATS)
Only some compounds are listed: those with a hit (about 0.99% of all), similar ones and a draw of the others.
AmpC inh detg: inhibitors of E. coli AmpC beta-lactamase with detergent | Potency, µM (top dose mostly 114 µM), most hits filed as inhibitors | P00811 | AmpC hydrolysis of nitrocefin, absorbance 480 nm, 0.01% Triton | actives 0.041% (n = 370,000); also: nearly all actives have a fitted effect of over 25% in size
Target sequence (P00811 whole entry, looked up): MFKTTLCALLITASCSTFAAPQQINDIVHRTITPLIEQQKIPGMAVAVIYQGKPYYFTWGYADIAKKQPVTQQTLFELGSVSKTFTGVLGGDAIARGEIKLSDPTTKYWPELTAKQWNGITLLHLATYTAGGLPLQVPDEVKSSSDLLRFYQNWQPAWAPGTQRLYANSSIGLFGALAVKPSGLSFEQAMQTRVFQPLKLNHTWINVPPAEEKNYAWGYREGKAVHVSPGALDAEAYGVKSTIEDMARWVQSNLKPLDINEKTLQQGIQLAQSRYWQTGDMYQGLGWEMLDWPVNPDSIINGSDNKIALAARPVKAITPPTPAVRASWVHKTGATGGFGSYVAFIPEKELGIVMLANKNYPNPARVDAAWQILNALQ
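AmpC (5.3 nM in the dispensed reagent) in 20 mM phosphate pH 7.0 with 0.01% (detergent screen) or 0.0001% Triton X-100 was preincubated with compounds for 15 min at room temperature. Nitrocefin was then added from an 800 uM solution, and hydrolysis was followed at 480 nm.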
AmpC no deterg: blocks E. coli AmpC beta-lactamase in detergent-free assay; actives 0.52% (n = 330,000); P00811; Potency, µM (doses to about 57.1 µM), usual class: inhibitors; AmpC nitrocefin hydrolysis, absorbance 480 nm, 0.0001% Triton; also: nearly all actives have a fitted effect of over 20% in size
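AmpC (5.3 nM in the dispensed reagent) in 20 mM phosphate pH 7.0 with 0.01% (detergent screen) or 0.0001% Triton X-100 was preincubated with compounds for 15 min at room temperature. Nitrocefin was then added from an 800 uM solution, and hydrolysis was followed at 480 nm.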
SARS PLpro yeast: SARS-CoV PLP inhibition in yeast | actives 0.19% (n = 330,000) | AID 485353 | S. cerevisiae expressing SARS-CoV PLpro, growth rescue | Potency, µM (highest dose often 32.9 µM), usual class: activators; calls by dose curve; also: nearly all actives have a fitted effect of over 55% in size
AMA1 RON2 block: disrupts binding of P. falciparum AMA1 to RON2; AlphaScreen AMA1-biotinylated RON2 peptide binding; Potency, µM (doses to about 58.2 µM), usual class: inhibitors; actives 0.2% (n = 360,000); AID 720542; also: nearly all actives have a fitted effect of over 45% in size
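AMA1 (3D7) with his tag at 25 nM final met compounds first, then biotinylated RON2 peptide at 25 nM; detection used donor plus acceptor beads, 10 µg/mL apiece, read by AlphaScreen after 30 min at room temperature.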
NS1 inh: inhibitors of influenza NS1 protein function | Potency, µM (highest dose often 46.1 µM) | actives 0.4% (n = 270,000); calls by dose curve; also: actives are rising curves; nearly all actives have a fitted effect of over 50% in size
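In this qHTS, NS1 from influenza A is expressed in budding yeast, where it slows growth. Cells are switched from glucose to 2% galactose medium (pH 6.0, -URA), treated with compound, and growth recovery is read at OD600.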
Hits are given with their value; i = inactive; ? = inconclusive; nt = not tested or not shown; [ ] = remark or other dose. Unless noted, calls follow the shape of the dose curve; as a rule, active = well fitted curve in the direction sought with a large enough effect; inconclusive = small, poorly fitted or top-dose-only effect, or another doubt; inactive = no such curve, though single readings can be large; an effect the other way counts as inactive or inconclusive.

SMILES | AmpC inh detg | AmpC no deterg | SARS PLpro yeast | AMA1 RON2 block | NS1 inh
CCCOc1ccc(N2C(=O)CC(SCCN)C2=O)cc1 (stereo not given) | i | i | i | 3.5µM | i
Cc1ccc(C(=O)O)cc1-c1ccc(/C=C2\SC(=O)N(CC(=O)Nc3ccccc3)C2=O)o1 | 56µM | i | i | ? | i
CCc1cccc(-n2nnc(-c3nsc(NC(=O)c4cccc(OC)c4)n3)c2C)c1 | i | nt | nt | nt | nt
O=C1Nc2c(c(=O)[nH]c(=O)n2-c2ccccc2)C1(NS(=O)(=O)c1ccc(Cl)cc1)C(F)(F)F (stereo not given) | i | nt | nt | nt | nt
COc1ccc(C(=O)c2ccc(Cl)cc2)cc1 | i | i | i | i | i
O=C(Cc1cc(=O)[nH][nH]1)N/N=C/c1cccc(Cl)c1Cl | i | i | i | i | 10µM
COc1ccc(OC)c(NC(=O)c2nnn(Cc3ccc(Br)cc3F)c2N)c1 | ? | 0.79µM | i | i | i
O=C(Nc1cccc(NC(=O)c2cccs2)c1)c1ccc2c(c1)OCCO2 | i | 7.1µM | i | i | i
CC(=O)c1ccc(NC(=O)C2CCN(S(=O)(=O)c3cccc4cccnc34)CC2)cc1 | ? | i | i | i | i
CC1CCCN(C2=C(NS(=O)(=O)c3ccc(Br)cc3)C(=O)c3ccccc3C2=O)C1 (stereo not given) | ? | i | i | ? | i
C=C1c2cccc(O)c2C(=O)C2C(=O)[C@]3(O)C(=O)C(C(N)=O)C(=O)[C@@H](N(C)C)[C@@H]3[C@@H](O)[C@H]12 (stereo not given in full) | nt | 8.9µM | i | 0.89µM | nt
Nc1ccccc1Nc1ccc([N+](=O)[O-])cc1[N+](=O)[O-] | ? | i | i | ? | i
O=C(Nc1cccc(Cl)c1)c1ccc2c(c1)OCCO2 | ? | i | i | i | i
Cc1cccc(NC(=O)C2CCCN(S(=O)(=O)c3ccc(Br)s3)C2)c1 (stereo not given) | i | nt | nt | nt | nt
O=C(CSc1ncnc2c1oc1ccccc12)Nc1nc2ccccc2s1 | ? | 0.79µM | i | i | i
Cc1ccc(NC(=O)c2ccc(=O)n(Cc3ccccc3C)c2)c(C)c1 | i | nt | nt | nt | nt
CC(C)(C)c1ccc(C(=O)NC(=S)NCC2CCCO2)cc1 (stereo not given) | i | i | 13µM | i | i
O=C(Cc1cc(=O)[nH][nH]1)N/N=C/c1ccccc1Cl | i | ? | i | i | ?
CCc1nc2ccc(C(=O)NCc3ccccc3OC)cn2c1N(C)Cc1ccc(N(C)C)cc1 | nt | nt | nt | 14µM | nt
O=C(Nc1ccc(C(=O)OCc2cc(=O)n3c4c(sc3n2)CCCC4)cc1)c1ccc(Cl)cc1 | i | nt | nt | nt | nt
O=C(CCn1c(=O)c2sccc2n(Cc2cc(=O)n3ccccc3n2)c1=O)NCc1ccco1 | i | i | i | i | i
Cc1ccc(NC(=O)/C(C#N)=C/c2cc(C)n(-c3ccc(N4CCOCC4)c([N+](=O)[O-])c3)c2C)c(C)c1 | i | i | i | i | i
Cc1cccc(CCNC(=O)C2CCN(S(=O)(=O)c3c(C)nn(C)c3C)CC2)c1 | ? | i | i | i | i
COc1ccccc1NS(=O)(=O)c1cc(NC(=O)C2CC2)ccc1N1CCOCC1 | i | i | i | nt | i
NC(=O)c1nsc(C(=O)N(c2cccc(F)c2)C(C(=O)NCc2ccccc2)c2ccc(O)cc2)c1N (stereo not given) | i | 7.9µM | i | i | i
SMILES | AmpC inh detg | AmpC no deterg | SARS PLpro yeast | AMA1 RON2 block | NS1 inh
N#Cc1ccc2c(c1)C[C@]1(c3ccsc3)Oc3c(c(=O)oc4ccc(F)cc34)C2O1 | ? | ? | i[6.58 µM] | nt | i
Cc1cccc(CCNC(=O)c2nc(-c3ccc(Cl)cc3)n3c2CCCCC3)c1 | i | nt | nt | nt | nt
O=C(Cc1ccccc1[N+](=O)[O-])OCC(=O)c1c[nH]c2ccccc12 | i | 10µM | i | i | nt
COc1ccc(C(=O)Nc2cc(C)c3c(=O)oc4ccccc4c3n2)cc1 | ? | 8.9µM | i | i | i
Cc1ccc(NC(=O)c2noc3c2CCc2ccccc2-3)cc1 | i | i | i | i | i
Cc1cc(C)n(C(C[N+](=O)[O-])c2ccc(Cl)cc2)n1 (stereo not given) | i | 18µM | i | i | i
Nc1nc(SCc2ccc(Cl)cc2Cl)ns1 | i | i | i | i | i
Cc1ccc(-n2cccc2/C=C2/NC(=O)N(CC(=O)Nc3cccc(C)c3)C2=O)cc1 | ? | 32µM | i | i | ?
CCOC(=O)c1cc(NC(=O)N(CC)C2CCCCC2)c(C)nc1C | i | i | 14µM | i | i
CCN1CCN(Cc2nc3c(c(=O)n(C)c(=O)n3C)n2Cc2cccc3ccccc23)CC1 | i | 0.16µM | i | i | i
O=C(C[C@H](c1ccccc1)c1c(O)c2ccccc2oc1=O)c1ccccc1 | nt | nt | nt | nt | i
COc1ccccc1NS(=O)(=O)c1cc(NC(=O)c2ccccc2C)ccc1N1CCOCC1 | nt | nt | nt | i[11.6 µM] | nt
O=c1c2ccccc2ncn1-c1ccc(Br)cc1[N+](=O)[O-] | ? | i | i | i | i
Cc1ccc(Cn2c(C(=O)O)c(CNCc3cccs3)c3ccc(C)cc32)cc1 | i | nt | nt | nt | nt
Cc1cccc(N2CC(C(=O)Nc3nnc(SCC(=O)Nc4nccs4)s3)CC2=O)c1 (stereo not given) | ? | i | i | i | i
COc1ccccc1-c1nnc(SCCOc2ccccc2C)o1 | i | nt | nt | nt | nt
CCOC(=S)SCC(=O)Nc1nc(C)c(C)s1 | i | 10µM | i | i | i
Cc1cc(C(=O)O)ccc1-c1ccc(/C=C2\SC(=O)N(CC(=O)Nc3ccc4c(c3)OCO4)C2=O)o1 | i | i | i | nt | i
Cc1ccccc1CNC(=O)c1oc2c(c1C)-c1[nH]ncc1CC2 | i | nt | nt | nt | nt
COc1ccc(C(C#N)=C2C=CC(=NO)C=C2)cc1 | i | i | i | 16µM | i
c1ccc2c(c1)Nc1cc3ccccc3cc1S2 | i | i | i | i | i
O=C1S/C(=C\C=C\c2ccco2)C(=O)N1c1ccc(O)cc1 | i | 32µM | i | i[11.6 µM] | i
Cc1cc(/C=C(\C#N)C(=O)Nc2ccc(Cl)cc2)c(C)n1-c1ccc(N2CCOCC2)c([N+](=O)[O-])c1 | i | 7.9µM | i | i | i
COc1cc(OC)cc(-c2nc3nc(C)c(CCC(=O)Nc4ccc(C)c(C)c4)c(C)n3n2)c1 | i | nt | nt | nt | nt
Cc1cc(NC(=O)c2noc3c2CCc2ccccc2-3)n(-c2ccccc2)n1 | i | 1µM | i | i | ?
SMILES | AmpC inh detg | AmpC no deterg | SARS PLpro yeast | AMA1 RON2 block | NS1 inh
O=C(N/N=C(\CC(=O)c1cccs1)C(F)(F)F)c1cccnc1 | i | i | i | i | i
CCOC(=O)C1CCN(C2=C(NS(=O)(=O)c3ccc(Cl)cc3)C(=O)c3ccccc3C2=O)CC1 | i | i | i | 13µM | i
CCCOC(=O)c1ccc(NC(=O)c2c(Cl)ccc(Cl)c2OC)cc1 | i | 28µM | i | i | i
CC(C)C[C@H](N)c1nnc(S(=O)(=O)Cc2ccc(F)cc2)o1 | 1.4µM | 2µM | i | i | i
O=C(NN=C1CCCC1)c1cc(Br)ccc1O | ? | 7.9µM | i | i | i
NS(=O)(=O)c1cccc(NC(=O)Nc2ccc(Cl)cc2)c1 | i | 14µM | i | i | i
COc1ccc2c(c1)Sc1ccccc1N2 | ? | i | i | 16µM | nt
Cc1cc2c(c(=O)o1)C1O[C@](c3ccsc3)(Cc3cc(C#N)ccc31)O2 | ? | i[11.4 µM] | i[6.58 µM] | nt | ?
COCC(=O)Nc1cc(C)c2c(=O)oc3ccccc3c2n1 | i | i | i | i | i
c1coc(-c2nc(-c3ccco3)c(-c3ccco3)nc2-c2ccco2)c1 | ? | i | i | 9.5µM | i
COc1ccc(NCc2cccn2-c2nnc(N3CCCCC3)s2)cc1OC | i | nt | nt | nt | nt
